Results reported in PubChem BioAssay.
Active and inactive are the calls of the source.

Columns and labels:
[1] = tested on: Wnt5a (protein binding on small-molecule microarray); assay: small molecules binding Wnt5a protein – biophysical, small-molecule microarray, 635/667 nm fluorescence, primary screen (AID 1142); settings: 635 nm fluorescence, higher = more signal;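 note: fluorescence read at 667 nm with signal to noise per printed feature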
[2] = ATP-based viability of Huh7 replicon cells – cell-based, CellTiter-Glo luminescence, basal, 48 h, cytotoxicity control for HCV replication inhibitor project, primary screen (AID 1143); settings: higher = more signal, called active from +8 up or from −8 down;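 note: Huh7 hepatoma cells carrying a hepatitis C replication reporter with no stimulus; test concentration not given here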
[3] = basal CRE-LacZ reporter activity in PC12 – cell-based, unstimulated, primary screen (AID 1145); settings: no forskolin, luminescence, 4.5 h, higher = more signal, called active from +8 up or from −8 down
[4] = forskolin-driven CRE-LacZ activity in PC12 – cell-based, CRE-LacZ reporter, forskolin-stimulated, primary screen (AID 1146); settings: luminescence, 4.5 h, higher = more signal, called active from +8 up or from −8 down;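 note: PC12 cells with 6xCRE LacZ reporter stimulated by forskolin 10 µM; beta-galactosidase reporter signal reflecting CREB driven transcription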
[5] = target: Streptavidin (Streptomyces avidinii) (UniProt P22629); assay: compounds binding control protein streptavidin – biophysical, small-molecule microarray, 635/667 nm fluorescence, artefact control for SMM compound annotation, primary screen (AID 1147); settings: higher = more signal;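 note: signal reflects streptavidin binding to arrayed compounds as a control protein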
[6] = probe aInhba binding on compound microarray – biochemical, small-molecule microarray, 635/667 nm fluorescence, primary screen (AID 1148); settings: higher = more signal;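 note: score merges 667nm spot fluorescence with signal-to-noise for antibody binding to printed compounds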
Torsin-1A (Homo sapiens) [7] = target: Torsin-1A (Homo sapiens) (UniProt O14656); assay: TOR1A wild-type binding on microarray – cell lysate, small-molecule microarray, lysate, 635/667 nm, primary screen (AID 1149); settings: COS7 hTOR1A-WT lysate, 635 nm fluorescence, higher = more signal
Torsin-1A (Homo sapiens) [8] = target: Torsin-1A (Homo sapiens) (UniProt O14656); assay: torsin A mutant lysate binding on microarrays – cell lysate, small-molecule microarray, COS7 lysate, 635/667 nm fluorescence, primary screen (AID 1150); settings: COS7 hTOR1A mutant lysate, 635 nm fluorescence, higher = more signal;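 note: score pools 667 nm emission and signal to noise measuring lysate protein binding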
[9] = tested on: Sonic hedgehog protein (Shh); assay: Sonic hedgehog microarray binding compounds – biochemical, small-molecule microarray, 635/667 nm fluorescence, primary screen (AID 1151); settings: 635 nm fluorescence, higher = more signal;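 note: Shh protein binding to compounds spotted on small-molecule microarray slides; score combines spot fluorescence intensity with signal-to-noise across triplicate slides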
[10] = optical density shifts of acrAB sulA E. coli – strain DRC41, OD650, 48 h, E. coli filamentation inducer project, primary screen (AID 1152); settings: higher = more signal, called active from +8 up or from −8 down;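 note: E. coli MC1000 strain DRC41 lacking acrAB efflux pump and sulA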
[11] = probe aLefty1 binding on compound microarray – biochemical, small-molecule microarray, 635/667 nm fluorescence, primary screen (AID 1153); settings: higher = more signal;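 note: score merges spot fluorescence with signal-to-noise ratio from the scanned slide images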
[12] = plasmodial surface anion channel blockers, osmotic lysis – cell-based, P. falciparum Indochina, OD700, 1 h, primary screen (AID 1154); settings: P. falciparum Indochina infected RBC osmotic lysis, higher = more signal, called active from +8 up or from −8 down
[13] = plasmodial surface anion channel blockers, osmotic lysis – cell-based, P. falciparum Indochina, OD700, 2 h, primary screen (AID 1155);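 note: lysis reports solute entry through the parasite surface anion channel PSAC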; settings: P. falciparum Indochina infected erythrocytes, higher = more signal, called active from +8 up or from −8 down
[14] = changes in parasitized red cell lysis, either direction – P. falciparum Indochina, OD700, 3 h, PSAC antagonist project, primary screen (AID 1156); settings: P. falciparum-infected erythrocytes, osmotic lysis, higher = more signal, called active from +8 up or from −8 down
[15] = plasmodial surface anion channel blockers, osmotic lysis – cell-based, P. falciparum Indochina, OD700, 18 h, primary screen (AID 1157); settings: P. falciparum Indochina infected erythrocytes, osmotic lysis OD700, 18 h; higher = more signal, called active from +8 up or from −8 down
[16] = S6 kinase pathway phospho-S6 level changes – cell-based, A549, cytoblot, luminescence, serum-stimulated, primary screen (AID 1158); settings: 5 h, higher = more signal;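 note: serum-stimulated A549 lung adenocarcinoma cells; signal is phosphorylated S6 detected by cytoblot immunostaining with HRP secondary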
[17] = target: NADPH oxidase 2 (Homo sapiens) (UniProt P04839); assay: compounds shifting NOX2 Amplex Red fluorescence – cell-based, HEK293-NOX2, PMA-stimulated, NOX inhibitor project, primary screen (AID 1159); settings: 45 min, higher = more signal, called active from +8 up or from −8 down; note: test concentration not given here
[18] = target: NADPH oxidase 4 (Homo sapiens) (UniProt Q9NPH5); assay: compounds shifting NOX4 Amplex Red fluorescence – cell-based, HEK293-NOX4, tetracycline-induced, NOX inhibitor project, primary screen (AID 1160); settings: HEK293-NOX4, Amplex Red H2O2 fluorescence, 45 min; higher = more signal, called active from +8 up or from −8 down
[19] = target: NADPH oxidase 5 (Homo sapiens) (UniProt Q96PH1); assay: compounds shifting NOX5 Amplex Red fluorescence – cell-based, HEK293-NOX5, NOX inhibitor project, primary screen (AID 1161); settings: HEK293-NOX5, ionomycin, 45 min, higher = more signal
NADPH oxidase 5 (Homo sapiens), sequence (Q96PH1 whole entry, looked up): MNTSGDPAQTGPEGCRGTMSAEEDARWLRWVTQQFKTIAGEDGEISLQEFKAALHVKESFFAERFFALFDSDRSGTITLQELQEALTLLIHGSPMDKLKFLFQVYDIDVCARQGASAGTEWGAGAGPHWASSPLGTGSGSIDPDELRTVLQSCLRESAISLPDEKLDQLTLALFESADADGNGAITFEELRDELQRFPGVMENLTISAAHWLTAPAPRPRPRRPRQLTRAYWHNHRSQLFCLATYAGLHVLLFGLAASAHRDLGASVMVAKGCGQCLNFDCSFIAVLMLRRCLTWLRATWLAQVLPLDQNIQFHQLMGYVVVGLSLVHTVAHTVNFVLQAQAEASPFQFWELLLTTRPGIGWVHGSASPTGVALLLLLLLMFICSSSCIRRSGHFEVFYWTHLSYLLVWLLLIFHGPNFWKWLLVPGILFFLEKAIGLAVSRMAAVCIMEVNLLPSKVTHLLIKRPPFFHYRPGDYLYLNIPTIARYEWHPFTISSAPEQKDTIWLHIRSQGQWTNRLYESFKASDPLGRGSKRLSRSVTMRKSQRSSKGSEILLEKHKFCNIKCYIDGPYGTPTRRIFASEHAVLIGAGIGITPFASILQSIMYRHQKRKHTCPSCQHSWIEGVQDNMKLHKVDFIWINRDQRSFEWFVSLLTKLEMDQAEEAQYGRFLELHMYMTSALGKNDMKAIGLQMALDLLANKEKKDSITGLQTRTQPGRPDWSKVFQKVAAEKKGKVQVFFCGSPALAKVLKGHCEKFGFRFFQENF

Torsin-1A (Homo sapiens), sequence (O14656 whole entry, looked up): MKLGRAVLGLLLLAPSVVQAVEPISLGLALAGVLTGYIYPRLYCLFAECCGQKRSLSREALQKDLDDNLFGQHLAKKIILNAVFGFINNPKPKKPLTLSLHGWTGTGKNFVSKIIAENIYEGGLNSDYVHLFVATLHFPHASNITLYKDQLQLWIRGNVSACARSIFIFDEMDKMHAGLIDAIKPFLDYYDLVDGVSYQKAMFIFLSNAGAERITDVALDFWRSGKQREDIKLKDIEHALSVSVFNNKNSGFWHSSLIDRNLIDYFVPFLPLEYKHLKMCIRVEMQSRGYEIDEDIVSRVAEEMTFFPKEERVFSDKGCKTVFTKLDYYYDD
Streptavidin (Streptomyces avidinii), sequence (P22629 whole entry, looked up): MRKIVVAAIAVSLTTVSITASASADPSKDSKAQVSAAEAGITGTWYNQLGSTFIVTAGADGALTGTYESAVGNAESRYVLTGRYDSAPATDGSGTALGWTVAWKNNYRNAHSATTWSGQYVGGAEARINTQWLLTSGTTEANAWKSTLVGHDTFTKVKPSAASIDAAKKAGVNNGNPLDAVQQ
NADPH oxidase 4 (Homo sapiens), sequence (Q9NPH5 whole entry, looked up): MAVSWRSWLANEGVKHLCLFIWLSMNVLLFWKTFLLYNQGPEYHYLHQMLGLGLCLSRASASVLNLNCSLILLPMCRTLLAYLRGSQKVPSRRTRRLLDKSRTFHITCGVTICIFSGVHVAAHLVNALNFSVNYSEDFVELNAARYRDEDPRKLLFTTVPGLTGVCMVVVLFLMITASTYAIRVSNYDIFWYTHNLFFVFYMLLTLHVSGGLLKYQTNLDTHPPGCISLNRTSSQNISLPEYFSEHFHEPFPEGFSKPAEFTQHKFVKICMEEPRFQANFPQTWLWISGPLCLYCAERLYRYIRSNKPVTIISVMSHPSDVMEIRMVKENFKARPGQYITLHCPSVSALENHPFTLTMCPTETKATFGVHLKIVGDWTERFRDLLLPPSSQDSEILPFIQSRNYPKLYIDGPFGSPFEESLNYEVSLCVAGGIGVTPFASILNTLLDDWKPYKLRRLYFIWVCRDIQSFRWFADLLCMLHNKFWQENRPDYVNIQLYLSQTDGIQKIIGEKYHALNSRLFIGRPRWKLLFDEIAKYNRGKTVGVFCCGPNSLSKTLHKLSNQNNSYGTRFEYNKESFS
NADPH oxidase 2 (Homo sapiens), sequence (P04839 whole entry, looked up): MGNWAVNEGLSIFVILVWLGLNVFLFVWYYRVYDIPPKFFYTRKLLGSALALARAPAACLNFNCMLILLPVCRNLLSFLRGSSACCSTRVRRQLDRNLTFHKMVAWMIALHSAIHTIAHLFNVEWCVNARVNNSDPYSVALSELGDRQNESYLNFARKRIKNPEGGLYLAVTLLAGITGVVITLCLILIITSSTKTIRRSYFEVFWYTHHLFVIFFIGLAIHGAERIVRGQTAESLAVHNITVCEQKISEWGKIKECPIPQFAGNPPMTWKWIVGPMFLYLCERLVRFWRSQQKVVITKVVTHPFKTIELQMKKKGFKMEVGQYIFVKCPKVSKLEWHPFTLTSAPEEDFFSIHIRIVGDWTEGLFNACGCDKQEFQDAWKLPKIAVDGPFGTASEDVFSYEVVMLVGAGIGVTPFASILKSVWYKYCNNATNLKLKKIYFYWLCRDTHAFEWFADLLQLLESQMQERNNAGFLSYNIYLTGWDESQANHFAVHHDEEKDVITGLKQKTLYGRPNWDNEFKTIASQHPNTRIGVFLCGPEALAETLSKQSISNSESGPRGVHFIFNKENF

Compound	composite z-score [1]	z-score [2]	z-score [3]	z-score [4]	composite z-score [5]	composite z-score [6]	composite z-score (Torsin-1A (Homo sapiens) [7])	composite z-score (Torsin-1A (Homo sapiens) [8])	composite z-score [9]	z-score [10]	composite z-score [11]	z-score [12]	z-score [13]	z-score [14]	z-score [15]	z-score [16]	z-score [17]	z-score [18]	z-score [19]
CO[C@H]1COC(=O)[C@H](C)NC(=O)CC=C[C@@H](C)[C@H](NS(=O)(=O)c2ccc(C)cc2)COC(=O)[C@@H](OCc2ccccc2)C=C[C@@H]1C	0.0746	0.0974 (inactive)	1.06 (inactive)	-0.594 (inactive)	-0.25	-0.261	0.196	0.316	0.96	0.117 (inactive)	-0.303	0.655 (inactive)	0.637 (inactive)	0.416 (inactive)	-0.14 (inactive)	0.215	1.4 (inactive)	0.815 (inactive)	0.2
COc1cccc([C@H]2N[C@H](C(=O)O)CC[C@@H]2C)c1	0.04	-3.79 (inactive)	-0.167 (inactive)	-1.61 (inactive)	0.158	-0.111	0.386	0.403	-0.0276	0.669 (inactive)	-0.23	1.09 (inactive)	0.0208 (inactive)	0.269 (inactive)	-1.06 (inactive)	3.05	0.0263 (inactive)	-0.557 (inactive)	0.125
CC(C)[Si]1(C(C)C)OCc2cc(C3CC3)nc(-c3ccccc3)c21	-0.125	-1.63 (inactive)	0.339 (inactive)	-1.08 (inactive)	-0.0842	-0.108	0.188	0.127	0.545	2.37 (inactive)	-0.0573	2.84 (inactive)	0.201 (inactive)	0.531 (inactive)	-0.15 (inactive)	1.34	1.86 (inactive)	1.06 (inactive)	-1.28
COCCOC(=O)N1C(=O)[C@@]2(c3cc(C#CCC(C(=O)OC)C(=O)OC)ccc31)[C@H](C(=O)N1CCN(c3ncccn3)CC1)[C@H]1C(=O)O[C@H](c3ccccc3)[C@H](c3ccccc3)N1[C@@H]2c1ccc(O)cc1	0.117	-3.81 (inactive)	-0.671 (inactive)	-0.784 (inactive)	0.043	0.0386	0.143	0.731	1.38	3.34 (inactive)	0.443	1.92 (inactive)	-0.0642 (inactive)	-0.504 (inactive)	-1.39 (inactive)	1.69	1.28 (inactive)	0.7 (inactive)	1.82
C=CCC(OC(C)=O)[C@@H]1[C@@H](N(Cc2cc3ccccc3o2)C(=O)c2ccc(C)cc2)c2cc(OCCCO)ccc2N1C(=O)c1ccc2ccccc2n1 (some centres undefined)	-0.0502	-0.17 (inactive)	5.44 (inactive)	-0.273 (inactive)	0.184	-0.0266	0.369	-0.368	0.609	3.08 (inactive)	-0.007	0.834 (inactive)	0.345 (inactive)	-0.629 (inactive)	0.432 (inactive)	0.469	0.12 (inactive)	0.589 (inactive)	1.51
C=C(COC)/C(=C/C[C@@H](OC(=O)c1ccncc1)c1ccc(OCCO)cc1)c1cc(C(=O)OC)ccc1OC	0.147	-2.43 (inactive)	9.09 (active)	-2.02 (inactive)	1.14	0.0212	1.06	0.838	0.811	2.31 (inactive)	0.0686	14.6 (active)	0.629 (inactive)	1.35 (inactive)	-1.53 (inactive)	0.866	1.98 (inactive)	2.24 (inactive)	-0.63
O=C(NCc1ccccc1)[C@@]1(CCS(=O)(=O)c2ccccc2)COC(c2ccc(OCCCO)cc2)=N1	0.23	-3.07 (inactive)	-0.137 (inactive)	-2.67 (inactive)	2	0.281	0.911	0.576	0.331	2.13 (inactive)	0.715	30.4 (active)	25.8 (active)	3.7 (inactive)	5.53 (inactive)	2.54	-2.26 (inactive)	-0.0883 (inactive)	-2.24
CCOC(=O)[C@H]1C/C=C/C[C@H](C(=O)OCC)C(=O)O[C@H]2[C@@H](OC)O[C@H](CO)[C@@H](OC(=O)Nc3ccc(Br)cc3)[C@@H]2OC1=O	0.172	-6.64 (inactive)	-0.614 (inactive)	-1.23 (inactive)	0.521	-0.121	0.164	-0.2	0.69	2.32 (inactive)	0.0606	5.41 (inactive)	1.8 (inactive)	-3.28 (inactive)	0.412 (inactive)	1.5	-0.611 (inactive)	-0.759 (inactive)	1.63
COC(=O)C1=C(C)N(Cc2ccccc2)c2c(C(=O)OC)c(C(=O)OC)c(C(=O)OC)c(=O)n2[C@@H]1c1ccccc1	0.191	-0.233 (inactive)	4.26 (inactive)	-1.23 (inactive)	0.125	0.0503	0.285	0.505	0.426	0.199 (inactive)	-0.0186	0.294 (inactive)	-1.61 (inactive)	0.012 (inactive)	-1.45 (inactive)	0.715	1.74 (inactive)	0.873 (inactive)	-0.0758
CC/C=C/C(=O)N(C[C@@H]1CCCO1)[C@@H]1CC(C(=O)NCCO)=C[C@H](Oc2c(I)cc(CO)cc2OC)[C@H]1O	-0.0308	-1.97 (inactive)	0.858 (inactive)	-2.41 (inactive)	-0.0512	-0.128	0.553	0.267	0.239	1.24 (inactive)	0.135	1.05 (inactive)	-0.433 (inactive)	1.31 (inactive)	-1.48 (inactive)	1.98	-0.425 (inactive)	1.5 (inactive)	1.2
CO[C@@H]1COC(=O)[C@H](COCc2ccccc2)NC(=O)CC=C[C@@H](C)[C@H](OC)COC(=O)[C@H](COCc2ccccc2)NC(=O)CC=C[C@H]1C	0.0648	-0.853 (inactive)	0.336 (inactive)	-0.401 (inactive)	-0.405	-0.2	0.692	0.209	0.839	-0.207 (inactive)	0.113	-0.279 (inactive)	-0.562 (inactive)	-0.646 (inactive)	-1.73 (inactive)	0.37	1.15 (inactive)	0.931 (inactive)	0.314
C[C@@H]1CC[C@H]2C(=O)N3[C@@H](CC[C@@H](C)[C@@H]3c3cccc(N4CCOCC4)c3)C(=O)N2[C@H]1c1cccc(Br)c1	0.205	-0.167 (inactive)	4.71 (inactive)	-0.902 (inactive)	0.63	0.0561	0.472	0.418	0.994	0.801 (inactive)	-0.0061	8.99 (active)	1.51 (inactive)	0.826 (inactive)	0.71 (inactive)	-0.246	0.693 (inactive)	0.815 (inactive)	0.717
CO[C@H]1COC(=O)[C@@H](C)COC(=O)[C@H](Cc2ccccc2)NC(=O)CC=C[C@H]1C	-0.0116	-0.317 (inactive)	0.432 (inactive)	-0.968 (inactive)	-0.666	-0.0889	0.268	0.0916	1.85	-0.507 (inactive)	-0.363	-0.318 (inactive)	-1.31 (inactive)	-0.116 (inactive)	-2.15 (inactive)	0.627	0.714 (inactive)	0.791 (inactive)	0.299
CO[C@H]1COC(=O)CC=C[C@H](C)[C@@H](OC)COC(=O)[C@H](Cc2ccccc2)NC(=O)CC=C[C@@H]1C	-0.359	-0.89 (inactive)	0.248 (inactive)	-0.802 (inactive)	-0.234	-0.408	0.45	0.593	2.05	-0.76 (inactive)	-0.183	-0.235 (inactive)	-0.912 (inactive)	0.959 (inactive)	-2.2 (inactive)	0.659	0.93 (inactive)	-1.49 (inactive)	0.404
CO[C@H]1O[C@H](CO)[C@@H](OC(=O)Nc2ccccc2)[C@H](OC(=O)Nc2ccc3c(c2)OCO3)[C@@H]1OC(=O)Nc1ccc2c(c1)OCO2	0.328	-3.67 (inactive)	0.185 (inactive)	-2.4 (inactive)	0.232	-0.0079	0.433	0.876	0.599	1.44 (inactive)	0.273	9.35 (active)	-0.145 (inactive)	1.78 (inactive)	-2 (inactive)	1.27	0.679 (inactive)	0.0792 (inactive)	-0.922
COCC(=C=CC[C@H](O)c1ccc(OCCO)cc1)C[C@H](O)c1ccccn1	-0.0253	-0.23 (inactive)	3.18 (inactive)	-1.44 (inactive)	-0.65	-0.018	-0.353	0.904	1.05	1.36 (inactive)	-0.194	8.89 (active)	0.989 (inactive)	0.938 (inactive)	0.48 (inactive)	-0.324	2.36 (inactive)	1.71 (inactive)	1.32
